This is an account of results in PubChem BioAssay.

Test [1] can be described thus: A549 cell viability effects, profiling panel, calcein-AM fluorescence, 48 h, basal (AID 1162). Note: test concentration not given here. The following applies: higher = more signal.
The nature of test [2]: adipocyte viability effects, profiling panel, cell-based, 3T3-L1 adipocytes, calcein-AM fluorescence, 48 h, basal (AID 1163). Note: test concentration not given here. The following applies: 3T3-L1 adipocytes viability, higher = more signal.
The nature of test [3]: HepG2 cell viability effects, profiling panel, calcein-AM fluorescence, 48 h, basal (AID 1164). Note: test concentration not given here. The following applies: higher = more signal.
Test [4] is described as follows: MM1S cell viability effects, profiling panel, calcein-AM fluorescence, 48 h, basal (AID 1165).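 Note: viability of MM1S multiple myeloma cells under basal unstimulated conditions; test concentration not given here.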 The following applies: higher = more signal.
The nature of test [5]: basal RPMI8226 viability, no added stimulus, profiling panel, cell-based, calcein-AM fluorescence, 48 h, PK04 Diversity Set (AID 1166).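 Note: cells grown under basal conditions without added stimulus; test concentration not given here.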 The following applies: RPMI8226 myeloma viability, higher = more signal.
A short description of test [6]: basal HepG2 mitochondrial membrane potential changes, profiling panel, cell-based, JC-1 fluorescence, 24 h, 100 nL compound (AID 1167). Note: test concentration not given here. The following applies: higher = more signal.
A short description of test [7]: basal 3T3-L1 adipocyte mitochondrial potential changes, profiling panel, cell-based, JC-1 fluorescence, 3T3-L1 adipocytes, 24 h, 100 nL compound (AID 1168). Note: test concentration not given here. The following applies: JC-1 mitochondrial fluorescence, higher = more signal, called active from +8 up or from −8 down.
Test [8] is described as follows: basal RPMI8226 mitochondrial membrane potential changes, profiling panel, cell-based, JC-1 fluorescence, 24 h, 100 nL compound (AID 1169). Note: test concentration not given here. The following applies: RPMI8226 myeloma, JC-1 mitochondrial potential fluorescence, higher = more signal.
A short description of test [9]: basal MM1S mitochondrial membrane potential changes, profiling panel, cell-based, JC-1 fluorescence, 24 h, 100 nL compound (AID 1170). Note: test concentration not given here. The following applies: higher = more signal.
A short description of test [10]: A549 lung cancer cell viability effects, profiling panel, resazurin fluorescence, 24 h, PK04 Diversity Set (AID 1171). Note: test concentration not given here. The following applies: higher = more signal, called active from +8 up or from −8 down. (Alamar Blue is a resazurin reagent that responds to reducing activity.)
Test [11] is described as follows: HepG2 liver cancer cell viability effects, profiling panel, resazurin fluorescence, 24 h, PK04 Diversity Set (AID 1172). Note: test concentration not given here. The following applies: higher = more signal.
The nature of test [12]: basal S. cerevisiae growth modulation, no modifier, primary screen, OD600, strain BY4716, 24 h, basal condition (AID 1173). The following applies: OD600, 24 h, higher = more signal, called active from +8 up or from −8 down.
The nature of test [13]: MM1S myeloma cell viability, profiling panel, resazurin fluorescence, basal, 24 h, PK04 Diversity Set (AID 1174).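 Note: MM1S multiple myeloma cell line; test concentration not given here.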 The following applies: higher = more signal, called active from +8 up or from −8 down.
Test [14] deals with Dihydroorotate dehydrogenase (quinone), mitochondrial (Plasmodium falciparum (isolate 3D7)) (UniProt Q08210). Briefly: PfDHODH enzyme inhibitors, primary screen, biochemical, C-terminal His tag, absorbance 600 nm (AID 1175).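 Note: recombinant parasite enzyme with a five histidine tag at its C terminus; test concentration not given here.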 The following applies: DCIP absorbance 600 nm, higher = more signal, called active from +8 up or from −8 down.
A short description of test [15]: P. aeruginosa biofilm formation inhibitors, primary screen, strain PAO1, LB-PBS medium, absorbance 600 nm (AID 1176). Note: test concentration not given here. The following applies: P. aeruginosa PAO1 growth/biofilm, A600, 12 h; higher = more signal.
Test [16] is described as follows: S. cerevisiae RM11-1a growth modifiers, primary screen, strain RM11-1a, OD600, basal, 24 h (AID 1177).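 Note: cultures grown under basal conditions with no added stressor; test concentration not given here.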 The following applies: OD600, 24 h, higher = more signal, called active from +8 up or from −8 down.
Test [17] can be described thus: E. coli acrAB mutant growth effects, primary screen, E. coli filamentation inducers, strain DRC39, OD650, 24 h (AID 1178).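 Note: growth measured as culture turbidity by optical density at 650 nm; test concentration not given here.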 The following applies: higher = more signal, called active from +8 up or from −8 down.
A short description of test [18]: E. coli acrAB mutant growth effects, primary screen, E. coli filamentation inducers, strain DRC39, OD650, 48 h (AID 1179).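 Note: screen aims at cell division blockers that make cells filament.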 The following applies: E. coli DRC39 delta-acrAB growth, higher = more signal, called active from +8 up or from −8 down.
Test [19] can be described thus: RPMI8226 myeloma cell viability, profiling panel, resazurin fluorescence, basal, 24 h, PK04 Diversity Set (AID 1180).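 Note: RPMI8826 multiple myeloma cell line at 5000 cells per well; test concentration not given here.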 The following applies: higher = more signal.
Test [20] concerns the target E3 ubiquitin-protein ligase XIAP (Homo sapiens) (UniProt P98170). Kind of test: XIAP binders, primary screen, biophysical, small-molecule microarray, fluorescence 635 nm (AID 1181).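 Note: score merges 667 nm emission and signal to noise over triplicate slides.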 The following applies: small-molecule microarray binding, higher = more signal.

Activity calls are given as the source filed them. Unless noted, the rule behind the calls is not given here.

Sequence of Dihydroorotate dehydrogenase (quinone), mitochondrial (Plasmodium falciparum (isolate 3D7)) (Q08210 whole entry, looked up): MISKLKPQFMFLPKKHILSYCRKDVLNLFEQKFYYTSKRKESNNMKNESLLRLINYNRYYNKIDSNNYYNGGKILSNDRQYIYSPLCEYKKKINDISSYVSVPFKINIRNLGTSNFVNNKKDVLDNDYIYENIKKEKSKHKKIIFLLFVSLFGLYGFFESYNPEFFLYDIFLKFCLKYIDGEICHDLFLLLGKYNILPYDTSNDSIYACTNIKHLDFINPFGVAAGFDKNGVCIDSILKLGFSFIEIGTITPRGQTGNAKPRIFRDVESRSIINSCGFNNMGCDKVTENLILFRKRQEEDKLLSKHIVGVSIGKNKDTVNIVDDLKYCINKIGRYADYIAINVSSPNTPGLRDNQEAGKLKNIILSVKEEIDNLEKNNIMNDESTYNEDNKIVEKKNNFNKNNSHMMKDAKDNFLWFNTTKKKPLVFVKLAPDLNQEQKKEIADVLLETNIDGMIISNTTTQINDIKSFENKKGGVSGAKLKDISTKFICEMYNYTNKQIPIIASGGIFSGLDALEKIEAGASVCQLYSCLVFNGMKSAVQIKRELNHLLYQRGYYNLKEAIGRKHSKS
Sequence of E3 ubiquitin-protein ligase XIAP (Homo sapiens) (P98170 whole entry, looked up): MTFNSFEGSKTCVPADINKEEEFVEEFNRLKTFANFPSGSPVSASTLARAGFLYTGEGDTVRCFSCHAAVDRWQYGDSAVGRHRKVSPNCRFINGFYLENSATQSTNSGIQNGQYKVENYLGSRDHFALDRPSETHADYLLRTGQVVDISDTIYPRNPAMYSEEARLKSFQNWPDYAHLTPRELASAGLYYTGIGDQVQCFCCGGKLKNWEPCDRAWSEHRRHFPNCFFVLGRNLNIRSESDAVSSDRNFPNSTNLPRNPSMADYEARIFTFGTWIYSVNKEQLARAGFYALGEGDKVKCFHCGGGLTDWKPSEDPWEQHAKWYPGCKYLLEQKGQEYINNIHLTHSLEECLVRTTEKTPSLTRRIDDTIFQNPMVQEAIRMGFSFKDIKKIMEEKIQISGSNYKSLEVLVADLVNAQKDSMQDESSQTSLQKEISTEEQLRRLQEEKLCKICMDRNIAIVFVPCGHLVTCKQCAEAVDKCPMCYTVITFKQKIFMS

Take `COCCOC(=O)N1C(=O)[C@@]2(c3cc(C#CC4(O)CCCCCC4)ccc31)[C@H](C(=O)N1CCCCCCC1)[C@H]1C(=O)O[C@H](c3ccccc3)[C@H](c3ccccc3)N1[C@@H]2c1ccc(OCCO)cc1`: the z-score was 0.364 in test [1]; 1.85 in test [2]; 0.783 in [3]; -1.62 in test [4]; -2.6 in test [5]; -0.914 in test [6]. The z-score in test [7] is -2.37 (inactive); in [8], -0.693; in test [9] it was -0.756; in [10] it was 1.08 (inactive); in test [11], 0.304; in [12] it was 0.397 (inactive). Also, the z-score in [13] was 0.67 (inactive); in test [15], 2.03 (inactive); in [16], 1.51 (inactive); in test [17], -0.151 (inactive); in test [18] it was 0.201 (inactive); in test [19], 0.918. The composite z-score was -2.1 (inactive) in test [14] and 0.293 in [20].
Take `COC(=O)[C@@]1(Cc2ccc(OC)cc2)[C@H]2c3cc(C(=O)N(C)C)n(Cc4ccccc4)c3C[C@H]2CN1C(=O)c1ccccc1`: the z-score was 0.0457 in test [1]; 0.245 in test [2]; -2.3 in test [3]; -2.27 in test [4]; -2.17 in test [5]; 2.45 in test [6]. Moreover, the z-score in test [7] is -0.45 (inactive); in test [8], -0.398; in [9], -1.85; in test [10], 0.616 (inactive); in test [11] it was 2.31; in [12], -0.373 (inactive). Moreover, the z-score was -1.15 (inactive) in test [13]; 0.756 (inactive) in [15]; 0.692 (inactive) in test [16]; 0.111 (inactive) in test [17]; 0.892 (inactive) in [18]; -1.66 in test [19]. In addition, the composite z-score in test [14] is 0.171 (inactive); in test [20], 0.0791.
With `NC(N)=NCc1cn(CCc2c[nH]c3ccccc23)nn1`, the z-score in test [1] is -0.609; in [2] it was -0.596; in [3], -0.173; in [4] it was -0.613; in [5], -0.286; in test [6] it was -1.09. Besides, the z-score is -1.04 (inactive) in test [7]; -0.588 in [8]; -0.77 in test [9]; -0.975 (inactive) in test [10]; -0.739 in test [11]; 0.274 (inactive) in [12]. Further, the z-score was -0.237 (inactive) in test [13]; 0.0429 (inactive) in [15]; 0.191 (inactive) in test [16]; 0.148 (inactive) in [17]; -0.0579 (inactive) in [18]; -0.533 in test [19]. In addition, the composite z-score in test [14] was -26.7 (active); in test [20], -0.163.
As to `COC(=O)[C@@]1(Cc2ccccc2)[C@H]2c3cc(C(=O)N4CCCC4)n(C[C@H](O)CO)c3C[C@H]2CN1C(=O)c1ccccc1`, the z-score in [1] is -1.11; in [2], -0.154; in test [3] it was 0.0709; in test [4] it was 0.37; in test [5] it was 0.302; in test [6], 0.438. The z-score in test [7] is -0.128 (inactive); in test [8], -0.0296; in [9], -0.3; in [10] it was -0.63 (inactive); in [11], -0.476; in test [12], 1.08 (inactive). Moreover, the z-score is -0.688 (inactive) in test [13]; 0.0818 (inactive) in test [15]; 0.267 (inactive) in [16]; -0.685 (inactive) in test [17]; -0.299 (inactive) in test [18]; -0.746 in [19]. For the same molecule, the figures for the composite z-score in test [14] and in test [20] were 0.355 (inactive) and -0.099, respectively.
Regarding `Cc1ccc(S[C@]2(C(=O)NC(C)C)CC(=O)N(C3Cc4ccccc4C3)[C@@H]2c2ccc(CO)cc2I)cc1`, the z-score in test [1] was 0.6; in [2], -0.345; in [3], 0.425; in [4] it was -1.7; in [5], -1.29; in test [6], 0.221. Further, the z-score was -0.277 (inactive) in test [7]; -0.697 in test [8]; -2.19 in test [9]; -0.526 (inactive) in test [10]; -0.703 in [11]; -3.55 (inactive) in test [12]. Moreover, the z-score in test [13] is -3.17 (inactive); in [15], 0.379 (inactive); in [16] it was -0.639 (inactive); in [17], 0.525 (inactive); in test [18], 0.969 (inactive); in test [19], -2.08. Moreover, the composite z-score in test [14] is -2.86 (inactive); in test [20], -0.0795.
For the molecule `NCCCCCCNC(=O)[C@H]1C[C@H]2C(=O)N[C@@H](Cc3ccccc3)C(=O)N2[C@H]1c1ccc(O)cc1`, the z-score in [1] was 0.0513; in [2] it was 0.565; in test [3], -0.623; in test [4], 0.675; in test [5], 0.337; in [6] it was -0.424. Besides, the z-score was 0.0433 (inactive) in test [7]; -1 in [8]; -0.119 in [9]; 1.18 (inactive) in [10]; 0.614 in [11]; -0.68 (inactive) in [12]. Besides, the z-score in [13] was 1.58 (inactive); in test [15], 0.118 (inactive); in [16], -1.27 (inactive); in test [17], 0.279 (inactive); in test [18], 0.04 (inactive); in test [19], 1.27. The results for the composite z-score in [14] and in [20] were -1.32 (inactive) and -0.0826, respectively.
Turning to `CCCCN1CC=CC23O[C@@H]4/C=C\CCC(C)OC(=O)C4[C@H]2C(=O)N(CCCCCCO)[C@@H]3C1=O` (stereo not given in full), the z-score in [1] was -0.0164; in [2], 0.736; in test [3], 1.11; in [4], 1.79; in [5], -0.273; in test [6], 0.375. In addition, the z-score in [7] is 0.145 (inactive); in test [8], 0.336; in [9] it was -0.563; in [10] it was 0.254 (inactive); in test [11], 0.634; in test [12] it was 0.14 (inactive). Further, the z-score in test [13] is 0.234 (inactive); in [15] it was 0.109 (inactive); in test [16], 0.432 (inactive); in [17], 0.666 (inactive); in test [18], 0.544 (inactive); in [19], 0.981. Further, the figures for the composite z-score in [14] and in test [20] were -0.524 (inactive) and 0.0081, respectively.
With `CCN(CC)c1ccc(N2CC=CC34O[C@@H]5/C=C\CCC(C)OC(=O)C5[C@H]3C(=O)N(CCO)[C@@H]4C2=O)cc1` (stereo not given in full), the z-score in [1] is 0.17; in test [2], 0.879; in test [3], 0.498; in test [4] it was -0.379; in [5], -0.597; in test [6], 0.178. Also, the z-score in [7] was -0.905 (inactive); in [8], -0.22; in [9] it was 1.83; in [10], -0.857 (inactive); in test [11], -0.68; in test [12], -0.958 (inactive). Besides, the z-score is -0.742 (inactive) in test [13]; -0.593 (inactive) in [15]; -0.481 (inactive) in [16]; -0.736 (inactive) in test [17]; -0.949 (inactive) in [18]; -0.833 in [19]. For the same molecule, the composite z-score in [14] is 0.543 (inactive); in [20], 0.283.
For `CN1C(=O)C2C(C1=O)C1C=C(c3ccc(CO)cc3)C2C(c2cccs2)N1Cc1cccc(OC(F)(F)F)c1` (stereo not given), the z-score in [1] was 0.567; in test [2], 1.25; in test [3] it was -0.617; in test [4], -0.314; in [5], -2.96; in test [6], -1.71. Besides, the z-score in test [7] was -1.12 (inactive); in [8], -0.722; in test [9] it was -0.556; in test [10] it was -0.665 (inactive); in [11] it was -0.153; in test [12] it was -2.49 (inactive). In addition, the z-score in test [13] was -2.06 (inactive); in test [15], -0.387 (inactive); in test [16], 0.476 (inactive); in test [17], -0.383 (inactive); in test [18], -0.319 (inactive); in [19], -1.08. For the same molecule, the results for the composite z-score in test [14] and in [20] were -1.6 (inactive) and 0.214, respectively.
